Gal4-VP16 FLuc = Gal4-VP16 reporter inhibition counter-screen | Drosophila S2 Gal4-VP16 UAS-luciferase, luminescence, 20 h | Potency, µM (highest dose often 53.6 µM), for inactives: top-dose activity, negative = inhibition, most hits filed as inhibitors | 310,000 compounds, 3.5% hits;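 further: Gal4-VP16 expression switched on by copper sulfate through the metallothionein promoter; on the % scale 0 is the no-effect control and ±100 the full control effect; nearly all actives have a fitted effect of over 50% in size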
RORg inh = blocks mouse ROR gamma transcriptional activity; 310,000 compounds, 5.4% hits; Potency, µM (titrated, usually from 53.6 µM), without a hit: at the top dose activity change, negative = inhibition, actives largely listed as inhibitors; Drosophila S2 Gal4-RORgamma UAS-luciferase reporter, 20 h; P51450; further: on the % scale 0 is the no-effect control and ±100 the full control effect; nearly all actives have a fitted effect of over 60% in size
Target sequence (P51450 whole entry, looked up, the tested form may be a part): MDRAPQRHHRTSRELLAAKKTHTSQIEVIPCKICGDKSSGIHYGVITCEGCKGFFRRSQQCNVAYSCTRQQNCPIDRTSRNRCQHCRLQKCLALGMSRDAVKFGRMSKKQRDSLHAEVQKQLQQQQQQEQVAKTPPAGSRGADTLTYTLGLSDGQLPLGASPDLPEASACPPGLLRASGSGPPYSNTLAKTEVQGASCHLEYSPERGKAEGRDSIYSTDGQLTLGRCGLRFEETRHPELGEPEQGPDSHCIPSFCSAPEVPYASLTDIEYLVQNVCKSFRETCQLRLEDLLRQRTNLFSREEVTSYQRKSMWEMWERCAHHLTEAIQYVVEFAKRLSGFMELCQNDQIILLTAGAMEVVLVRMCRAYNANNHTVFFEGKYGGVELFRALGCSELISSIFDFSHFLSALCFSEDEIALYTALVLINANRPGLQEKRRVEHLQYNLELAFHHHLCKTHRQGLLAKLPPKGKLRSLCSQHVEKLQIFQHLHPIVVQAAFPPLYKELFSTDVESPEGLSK
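Stable Schneider cell line, Gal4 DNA-binding domain fused to ROR gamma, UAS-luciferase. Cmpd 1 hr RT → CuSO4 700 uM final → 20 hr RT → luciferase reagent 10 min → luminescence.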
MCF10A rerep = induces DNA re-replication in MCF 10a normal breast cells; MCF 10A DNA re-replication, Hoechst nuclear intensity, 48 h; Potency, µM (doses to about 46.1 µM), without a hit: at the highest dose activity, positive = re-replication, actives largely listed as activators; 350,000 compounds, 2.9% hits; further: % of control where 0% means no effect; nearly all actives have a fitted effect of over 50% in size
ELG1 repair inh = blocks ELG1-dependent DNA repair in HEK293T cells; 330,000 compounds, 2.3% hits; Potency, µM (top dose mostly 46.1 µM), for inactives: top-dose activity change, negative = inhibition, most hits filed as inhibitors; HEK293T ELG1-luciferase reporter, luminescence, 16 h; DNA damage induced by 5-fluorouridine; further: on the % scale 0 is the no-effect control and ±100 the full control effect; nearly all actives have a fitted effect of over 55% in size
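Step one: seed 2,000 cells per well. Step two: pin-transfer compound or DMSO alongside 5-fluorouridine. Step three: incubate 16 hr, 37 °C, 5% CO2. Step four: add ONE-Glo, wait 30 min, read luminescence.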
SW480 rerep = induces DNA re-replication in SW480 colon adenocarcinoma cells; Potency, µM (top dose mostly 46.1 µM), without a hit: at the highest dose re-replication activation, actives largely listed as activators; 340,000 compounds, 1.8% hits; SW480 DNA re-replication, Hoechst DNA content imaging, 48 h; further: % of control where 0% means no effect; nearly all actives have a fitted effect of over 55% in size
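Image-based DNA-content assay: after two days of treatment, nuclei were labelled with the DNA dye Hoechst and imaged, and hits were compounds raising the count of nuclei showing high fluorescence intensity.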
* marks the source's active call; other numbers are inactive results; ? = inconclusive; . = not tested or not shown; [ ] = another dose, or the depositor's remark. In the library only some 10% were active in any assay of this set; here they are far more common. The call rests on the fitted dose curve; in most records, active means well fitted curve in the direction sought with a large enough effect; inconclusive means small, poorly fitted or top-dose-only effect, or another doubt; inactive means no such curve, though single readings can be large; an effect the other way counts as inactive or inconclusive. Potency means the concentration at half of the fitted maximal effect.

SMILES | Gal4-VP16 FLuc | RORg inh | MCF10A rerep | ELG1 repair inh | SW480 rerep
CCCC(=O)O[C@]1(C(=O)CCl)[C@H](C)C[C@@H]2[C@H]3CCC4=CC(=O)C=C[C@]4(C)[C@@]3(F)C(=O)C[C@@]21C | 4% | 10µM* | -4% | . | 7%
COc1ccccc1-c1cc2nc(C)c(CCC(=O)NCc3ccc(F)cc3)c(C)n2n1 | -5% | 18% | ? | 0% | -3%
CC[C@@]1(O)C(=O)OCc2c1cc1n(c2=O)Cc2cc3c([N+](=O)[O-])cccc3nc2-1 | 0.63µM* | ? | 12% | . | ?
Cc1[nH]n(-c2ccccc2)c(=O)c1C=NCCc1ccccc1 | 6% | -10% | 1% | ? | -4%
Cc1nn(C)c(NC(=O)c2ccccc2Cl)c1Cl | 6% | 8% | -6% | 14% | -11%
CO[C@@H]1COC(=O)[C@H](COCc2ccccc2)NC(=O)C/C=C\[C@@H](C)[C@H](OC)COC(=O)[C@H](COCc2ccccc2)NC(=O)C/C=C\[C@H]1C | -7%[10 µM] | -5%[10 µM] | . | . | .
Cc1ccc(-c2cc(C(F)(F)F)n3nc(C(=O)NCCCn4ccnc4)cc3n2)cc1C | -7% | -6% | 15µM* | ? | ?
COc1ccc2c(c1)[C@H]1[C@H](CO2)[C@H](c2ccccc2)[C@]2(C)C(=O)Nc3ccc(C)cc3C(=O)N12 | . | . | 21µM* | -25% | ?
CCCCN1CC(=O)N2[C@H]3c4ccccc4OC[C@@H]3[C@H](c3ccccc3)[C@]2(C)C1=O | . | . | 0% | ? | -11%
Clc1cccc(-c2ccc(C=Nc3ccc(N4CCOCC4)cc3)o2)c1Cl | -12% | -11% | 21µM* | 13% | ?
Cc1n[nH]c(=O)nc1N/N=C/c1ccc(O)c([N+](=O)[O-])c1 | ? | 11µM* | ? | 24% | .
CCCC(C(=O)NC1=NCCS1)c1ccccc1 (stereo not given) | ? | 11µM* | ? | -5% | 5%
Cc1cc(N2CCCC2)nc(N2C3CCC2CC(O)(c2ccc(F)cc2)C3)n1 (stereo not given) | 5% | 0% | . | -10% | .
Cc1ccccc1-c1nc(-c2ccccn2)no1 | 7.9µM* | 7.1µM* | 0% | ? | 3%
NS(=O)(=O)c1ccc(CCNC(=O)c2cc(-c3ccc(Br)cc3)nc3ccccc23)cc1 | ? | 3.5µM* | ? | ? | 9%
COc1ccccc1NC(=S)NCC1CCC(CNC(=S)Nc2ccccc2OC)CC1 (stereo not given) | -11% | -28% | 13% | -12% | 0%
O=c1[nH]c(=S)[nH]c2c1CN(Cc1ccc(F)cc1)CC2 | -4% | -24% | 2% | 26% | -10%
CCN(CC)c1ccc2cc(-c3nnc(-c4ccccc4)o3)c(=O)oc2c1 | -11% | -4% | ? | ? | ?
CCOC(=O)c1sc(NC(=O)c2cccnc2)c(C#N)c1C | -8% | 34% | -1% | 18µM* | -2%[9.22 µM]
N#C/C(=C(\O)c1cc(Cl)sc1Cl)c1nc2ccccc2[nH]1 | ? | 2.5µM* | 21µM* | 4% | ?
N#C/C(=C/c1ccc(N2CCOCC2)o1)c1ccc(Cl)cc1 | 10µM* | ? | -7% | ? | -8%
O=C(/C=C/c1cccnc1)c1ccccc1O | ? | 18µM* | 21% | 5% | -9%
O=C(NC(=S)Nc1cccc(C(F)(F)F)c1)c1csnn1 | ? | ? | 29% | -11% | 6.5µM*
CCOc1ccc(N=C(NN)c2ccc3ccccc3n2)cc1 | ? | 10µM* | 12% | ? | 13%
Cc1ccc(-n2c(SCC(=O)Nc3cccc(S(N)(=O)=O)c3)nc3ccccc32)cc1 | -18% | 40% | 16µM* | ? | 17%
COc1ccc2cc3c(N)nn(C(=O)Cc4ccc(Cl)cc4)c3nc2c1 | -20% | ? | ? | ? | -4%
CC(C)(C)c1ccc(C(=O)NNC(=O)c2cccc(Br)c2)cc1 | ? | ? | 12µM* | ? | ?
Cc1c(C(=O)Nc2ccc3nc(N4CCOCC4)sc3c2)oc2ccccc12 | . | . | ? | 11µM* | ?
Cc1nc2c(c(=O)n1CCC1=CCCCC1)c1nc3ccccc3nc1n2/N=C/c1ccco1 | 14% | 18% | ? | 5.2µM* | 10%

Assay outcomes (PubChem BioAssay)
